Assay outcomes from PubChem BioAssay.
This is one part of a sample in which hits are shown more often than they occur.
p53ts 32C tox = p53ts cell cytotoxicity, permissive temperature; H1299-p53A138V at 32C, ATP luminescence viability, 24 h; Potency, µM (titrated, usually from 46.1 µM), usual class: cytotoxic; 130,000 compounds, 0.93% hits; AID 924; further: nearly all actives have a fitted effect of over 55% in size
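Viability by ATPlite luminescence after 24 h compound treatment (up to 46 uM) at the permissive 32C. Cells are H1299 carrying p53 A138V. Scale runs from DMSO basal to 100 uM tamoxifen as full kill; AC50 from Hill fits.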
p53ts 39C tox = p53ts cell cytotoxicity, nonpermissive temperature; Potency, µM (highest dose often 46.1 µM), usual class: cytotoxic; H1299-p53A138V viability at 39C, ATP luminescence, 24 h; 130,000 compounds, 1.5% hits; further: nearly all actives have a fitted effect of over 55% in size
Hsp90 Hop PPI = changes Hsp90-Hop TPR2A binding signal, up or down; AlphaScreen TPR2A-His6 binding biotin-Hsp90 C-terminal peptide; Potency, µM (series often up to 57 µM); 71,000 compounds, 0.44% hits; AID 595; active means well fitted curve in either direction with a large enough effect; inconclusive means small, poorly fitted or top-dose-only effect, or another doubt
FLuc inh = inhibitors of firefly luciferase; P08659; purified firefly luciferase, luminescence, 8 min; Potency, µM (titrated, usually from 57.1 µM), hits mostly inhibitors; 72,000 compounds, 2.2% hits; AID 411; further: nearly all actives have a fitted effect of over 40% in size
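Here, luciferase activity is measured as luminescence following an 8 min room-temperature reaction at 10 uM ATP, pH 7.2. Every library sample is titrated.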
IMPase inh = IMPase inhibition in cells | P97697 | CHO-M1 cells, IP1 accumulation, HTRF TR-FRET ratio | inhibition (IP1 accumulation), % at 46.1 µM | 120,000 tested, under 10 active | AID 901; active means well fitted curve in the direction sought with a large enough effect in the signal ratio, not every such curve was filed as active; inconclusive means small, poorly fitted or top-dose-only effect, or a change in a side signal; inactive means no such curve, though single readings can be large or run the other way; the % refers to the signal ratio;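 further: cells stimulated with carbachol in lithium chloride buffer; higher means more IMPase inhibition seen as more IP1 and lower FRET ratio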
Target sequence (P97697 whole entry, looked up): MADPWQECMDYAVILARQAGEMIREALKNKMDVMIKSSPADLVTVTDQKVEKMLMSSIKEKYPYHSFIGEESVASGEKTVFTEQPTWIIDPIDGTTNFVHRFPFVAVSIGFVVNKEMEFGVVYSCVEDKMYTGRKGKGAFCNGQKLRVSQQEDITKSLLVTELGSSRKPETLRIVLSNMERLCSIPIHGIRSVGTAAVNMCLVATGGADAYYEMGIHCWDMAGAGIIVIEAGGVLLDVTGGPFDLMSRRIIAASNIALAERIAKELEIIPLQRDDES
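CHO-M1 cells (CHO stably expressing M1 receptor), compound up to 46 uM final, stimulated with carbachol (50 uM as added) in buffer with 50mM LiCl, pH 7.4, 30 min at 37C. Cytosolic IP1 read by TR-FRET; AC50 from Hill fits.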
IkB signaling = inhibitors of IkB signaling in ABC-DLBCL cells; ABC-DLBCL IkBa-CBG/CBR dual luciferase ratio, 4 h; response scale: scaled: untreated 0%, proteasome inhibitor 100%; Potency, µM (doses to about 57.1 µM); 110,000 compounds, 0.04% hits; active means well fitted curve in the direction sought with a large enough effect in the signal ratio, not every such curve was filed as active; inconclusive means small, poorly fitted or top-dose-only effect, or a change in a side signal; the % refers to the signal ratio;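 further: the direction sought is a rising ratio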
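Curves were fitted separately to fusion (green), unfused (red) and ratio luminescence, then classed by r2, magnitude and activity. Cells: OCI-Ly3, 4 h compound plus doxycycline at 37C; 10 uM MG-132 defined full response.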
Numbers stand for hits; 0 = inactive; ? = inconclusive; - = not tested or not shown; ! = not active in a repeat; [ ] = another dose, or the depositor's remark. Unless noted, the call rests on the fitted dose curve; in most records, active means well fitted curve in the direction sought with a large enough effect; inconclusive means small, poorly fitted or top-dose-only effect, or another doubt; inactive means no such curve, though single readings can be large; an effect the other way counts as inactive or inconclusive.

SMILES	p53ts 32C tox	p53ts 39C tox	Hsp90 Hop PPI	FLuc inh	IMPase inh	IkB signaling
O=C(CSc1nn(-c2ccc(Cl)cc2)c(=S)s1)N1CCN(C(=O)c2ccco2)CC1	0	0	0	0	0	0
O=c1c2ccccc2sn1-c1cc(S(=O)(=O)N2CCOCC2)ccc1N1CCCC1	-	-	-	-	0	-
C=CCn1c(-c2ccc(N)cc2)nc2ccccc21	-	-	-	-	0	-
COc1ccccc1N=c1oc2cc(O)ccc2cc1C(N)=O	?	13µM	0	7.9µM	0	?
C=CCOC(=O)c1sc(NC(=O)c2ccco2)nc1C	10µM	?	0	?	0	0
CCOc1ccc(CN2C(=O)C(=O)c3cccc(C)c32)cc1OC	0	13µM	-	-	-	0
Cc1ccc2nc(Nc3ncc4c(n3)CCCC4=O)nc(C)c2c1	0	0	0	0	0	0
COc1ccccc1-c1cc(C(=O)Nc2c(C)nn(Cc3ccc(Cl)cc3)c2C)no1	?	13µM	-	-	-	?
CC(C)Nc1ncnc2c1cnn2-c1ccc(Cl)cc1	13µM	16µM	0	2.5µM	0	?
COc1ccc(CN(C)c2ccc(-c3nc(C)no3)cc2[N+](=O)[O-])cc1	0	0	-	-	-	0
CCCc1nn2c(=O)cc(COC(=O)c3cccc(NC(=O)c4ccc(OCC)cc4)c3)nc2s1	0	0	-	-	-	?
COc1ccc(OCCCCn2c(C3CC(=O)N(c4cccc(Cl)c4)C3)nc3ccccc32)cc1 (stereo not given)	0	?	-	-	-	0
CC(=O)Cn1cnc2sc(-c3ccccc3)cc2c1=O	-	-	-	-	0	-
Cc1ccc(C(=O)Nc2sc3c(c2C(=O)O)CCCCC3)o1	7.9µM	6.3µM	0	20µM	0	?
Clc1cccc(-n2ncc3c(N4CCCCC4)ncnc32)c1	3.2µM	6.3µM	-	-	-	?
COc1ccccc1C(=O)OCc1cc(=O)n2c(C)csc2n1	?	0.13µM	-	-	-	?
[N-]=[N+]=Nc1nc2c(N)ncnc2n1C1OC(CO)C(O)C1O (stereo not given)	2µM	2.5µM	-	-	-	-
O=C(Nc1ccc(SC(F)F)cc1)C1=COCCO1	?	?	0	25µM	0	0
Cc1ccc(C(=O)Nc2ccccc2C(=O)NC(CC(=O)O)C(=O)O)cc1 (stereo not given)	0	0	0	32µM	0	?
O=C(N/N=C\c1ccccc1O)c1ccccc1O	1.3µM	2µM	10µM	0	0	?
COc1cccc(CNS(=O)(=O)c2ccc(N3CCCCS3(=O)=O)cc2)c1	0	0	-	-	-	0
COC(=O)c1ccc(Nc2nc(-c3ccc(C)cc3)nc3ccccc23)cc1	?	13µM	-	-	0	?
O=C(CSc1nccn1Cc1ccccc1)Nc1ccc2c(c1)OCO2	0	?	-	-	-	0
COc1ccc2c(CNCCc3ccccc3)c(C(=O)O)n(Cc3cccc(F)c3)c2c1	0	0	-	-	-	?
COc1ccc(OCCCSc2ncccn2)cc1	0	0	0	?	0	0
SMILES	p53ts 32C tox	p53ts 39C tox	Hsp90 Hop PPI	FLuc inh	IMPase inh	IkB signaling
COc1ccc(N/C=C(\C#N)c2nc3ccccc3n2C)c(OC)c1	-	-	-	4µM	0	-
CCCOc1ccc(N)cc1N	20µM	0	0	0	0	0
Cc1ccc(C(=O)Nc2ccccc2C(=O)NC(C(=O)O)C(C)C)cc1 (stereo not given)	?	10µM	-	-	0	-
CCOC(=O)c1sc(NC(=O)c2ccc(CC)s2)nc1C	0	0	0	0	0	0
COc1ccccc1NC(=O)CSc1nnc(-c2ccco2)n1Cc1ccco1	0	0	0	25.1µM	0	0
COc1cc(SC)ccc1C(=O)N1CCn2c3c(c4cc(C)ccc42)CCCC31 (stereo not given)	0	0	-	-	-	?
CN(C)c1ccc2nc3ccc(=[N+](C)C)cc-3sc2c1	0[1.84 µM]	3.2µM	?	-	-	0
Cc1cc(C(=O)CN2C(=O)c3ccccc3S2(=O)=O)c(C)n1CC1CCCO1 (stereo not given)	2.5µM	1µM	0	16µM	0	0
Clc1cccc(-c2nnc(-c3ccccc3)o2)c1	10µM	13µM	0	5µM	0	?
O=C(Nc1nccs1)c1ccc(Cl)s1	-	-	-	-	0	-
COc1ccccc1-c1cc(C(F)(F)F)nc(S(=O)(=O)CCCC(=O)Nc2cc(Br)ccc2O)n1	20µM	?	-	-	-	?
Cc1ccccc1-c1nc(CN2CCC(C(=O)NCc3ccccc3Cl)CC2)c(C)o1	0	0	-	-	-	?
CCC(CO)Nc1ncnc2c1cnn2-c1ccc(C)cc1 (stereo not given)	?	16µM	-	-	-	?
CCC(=O)N1c2nc(C(C)C)nn2C2(CCCCC2)[C@@H]2CCCC[C@@H]21	0	0	-	-	-	?
Cc1ccc2c(c1)C(c1ccc(F)cc1)N(C(=O)COc1ccc(Cl)cc1Cl)CC(=O)N2 (stereo not given)	0	0	-	-	-	?
